Molecules are shown by their SMILES. Compounds without any hit were thinned out: in the full panel of roughly 83,000, 20% have a hit.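 Activity criterion: percent growth below 10, measured after cells in 96-well plates were exposed to a single compound concentration for 48 hours.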 A number with no mark means an inactive call. Activity calls are given as the source filed them.

Some test systems named below: NCI-H23 lung; NCI-H226 lung; NCI-H322M lung; HOP-62 NSCLC; NCI-H460 lung; HOP-92 NSCLC; NCI-H522 lung; A549/ATCC NSCLC; 786-0 renal; COLO 205 colon; DU-145 prostate; K-562 leukemia; MALME-3M melanoma; MDA-MB-231 breast; RXF 393 renal; SF-268 CNS; SF-295 CNS; SF-539 CNS; UACC-257 melanoma; M14 melanoma.
Assay in all cases: NCI-60 one-dose screen, 48 h (100 = growth as untreated, 0 = no growth, -100 = all killed)
Common to all, as to settings: 10 µM unless noted

Regarding `CC(=O)Nc1cc(N2CCOCC2)c2nc(NC(=O)c3[nH]c(C)c(Cl)c3Cl)sc2c1`, the growth is 77.2% with NCI-H23 lung; 37.3% in the assay on NCI-H226 lung; 92.1% in the assay with NCI-H322M lung; 69.2% with HOP-62 NSCLC; 64% in the assay on NCI-H460 lung; 119% in the assay with HOP-92 NSCLC. Also, the growth with NCI-H522 lung is 71.8%; with A549/ATCC NSCLC, 71.9%; with 786-0 renal, 44.5%; in the assay on COLO 205 colon it was 104%; in the assay with DU-145 prostate, 58.1%; in the assay on K-562 leukemia it was 81.4%. The growth in the assay on MALME-3M melanoma was 54.7%; in the assay on MDA-MB-231 breast, 62.2%; in the assay with RXF 393 renal it was 19.2%; in the assay with SF-268 CNS, 93.9%; in the assay on SF-295 CNS, 50.8%; in the assay on SF-539 CNS, 48.7%. Besides, the growth was 84.8% in the assay on UACC-257 melanoma and 72.1% with M14 melanoma.

With `COc1ccc(C(C)=C(c2ccc(OCCN3CCCCCC3)cc2)c2ccc(OCCN3CCCCCC3)cc2)cc1`, the growth with NCI-H23 lung is -40.3% (active); in the assay on NCI-H226 lung, -46.1% (active); with NCI-H322M lung, -11.7% (active); in the assay with HOP-62 NSCLC, -52.4% (active); in the assay with NCI-H460 lung it was -57.2% (active); in the assay with HOP-92 NSCLC it was -8.87% (active). In addition, the growth was -52% (active) in the assay with NCI-H522 lung; -35.9% (active) in the assay with A549/ATCC NSCLC; -93.9% (active) with 786-0 renal; -60.8% (active) with COLO 205 colon; 6.1% (active) in the assay on DU-145 prostate; -32.5% (active) in the assay with K-562 leukemia. Also, the growth is -86.9% (active) with MALME-3M melanoma; -60.5% (active) in the assay on MDA-MB-231 breast; -82.4% (active) in the assay on RXF 393 renal; 4.71% (active) in the assay with SF-268 CNS; -86% (active) with SF-295 CNS; -88.4% (active) in the assay on SF-539 CNS. The growth was -65.5% (active) in the assay with UACC-257 melanoma and -89.5% (active) in the assay on M14 melanoma.

For the compound `O=C(CN1CCN(c2cc(=O)[nH]c3ccc(F)cc23)CC1)N(c1ccccc1)c1ccccc1`, the growth was 99.1% in the assay with NCI-H23 lung; 103% in the assay with NCI-H226 lung; 104% in the assay with NCI-H322M lung; 102% in the assay with HOP-62 NSCLC; 104% with NCI-H460 lung; 98.4% with HOP-92 NSCLC. The growth in the assay with NCI-H522 lung is 98.3%; with A549/ATCC NSCLC it was 115%; in the assay with 786-0 renal, 96%; with COLO 205 colon, 115%; with DU-145 prostate it was 107%; with K-562 leukemia, 94.9%. Also, the growth in the assay on MALME-3M melanoma was 100%; in the assay with MDA-MB-231 breast it was 98.1%; in the assay on RXF 393 renal it was 103%; in the assay on SF-268 CNS it was 99.8%; in the assay with SF-295 CNS, 107%; with SF-539 CNS, 101%. In addition, the growth was 106% in the assay on UACC-257 melanoma and 105% in the assay on M14 melanoma.

On to `Cc1ccc2c(n1)C(=O)C(Cl)=C(Nc1ccccc1C(=O)OC(C)(C)C)C2=O`, for which the growth with NCI-H23 lung is 10.6%; in the assay on NCI-H226 lung, 74.9%; in the assay on NCI-H322M lung it was 98.7%; in the assay with HOP-62 NSCLC it was 95.3%; with NCI-H460 lung, 86.2%; with HOP-92 NSCLC, -72% (active). In addition, the growth is -33.8% (active) in the assay on NCI-H522 lung; 102% in the assay with A549/ATCC NSCLC; -79.2% (active) with 786-0 renal; -66.1% (active) in the assay on COLO 205 colon; -56.2% (active) in the assay with DU-145 prostate; -15.7% (active) in the assay on K-562 leukemia. For the same compound, the growth was -45.9% (active) in the assay with MALME-3M melanoma; 55.5% in the assay on MDA-MB-231 breast; -81.7% (active) with RXF 393 renal; 79.6% in the assay with SF-268 CNS; 91.8% with SF-295 CNS; 83.1% in the assay on SF-539 CNS. In addition, the growth with UACC-257 melanoma was -63.5% (active); in the assay on M14 melanoma it was -10.6% (active).

`CN1CCN(Cc2ccc(NC(=O)c3cncc(C#Cc4cnc(N)nc4)c3)cc2C(F)(F)F)CC1`: the growth in the assay on NCI-H23 lung is 26.5%; with NCI-H226 lung, 12.8%; with NCI-H322M lung it was 34.3%; in the assay on HOP-62 NSCLC, 19.3%; in the assay with NCI-H460 lung, 12.9%; in the assay with HOP-92 NSCLC, -28.8% (active). Also, the growth was 36.5% with NCI-H522 lung; 38% in the assay with A549/ATCC NSCLC; 40% with 786-0 renal; 13.2% in the assay on COLO 205 colon; 34.4% with DU-145 prostate; 5.93% (active) with K-562 leukemia. The growth in the assay with MALME-3M melanoma was -31.1% (active); in the assay with MDA-MB-231 breast it was -7.34% (active); in the assay with RXF 393 renal, 26.4%; with SF-268 CNS it was 28.1%; in the assay on SF-295 CNS it was 33.1%; with SF-539 CNS, 14.6%. The growth with UACC-257 melanoma is 22.1%; in the assay on M14 melanoma, -19.3% (active).

For `CCN(CC)c1ccc(/C=N/NC(=O)c2ccc(S(N)(=O)=O)cc2)cc1`, the growth is 25.1% in the assay on NCI-H23 lung; 45.1% in the assay with NCI-H226 lung; 28.1% in the assay with NCI-H322M lung; 18.6% with HOP-62 NSCLC; 7.17% (active) with NCI-H460 lung; 72.3% in the assay with HOP-92 NSCLC. The growth with NCI-H522 lung is 18.7%; with A549/ATCC NSCLC, 26.1%; with 786-0 renal, 9.66% (active); in the assay with COLO 205 colon, 11.1%; in the assay on DU-145 prostate it was 34.7%; with K-562 leukemia it was 14.7%. Moreover, the growth was 8.81% (active) in the assay with MALME-3M melanoma; 38.3% in the assay with MDA-MB-231 breast; -6.07% (active) in the assay with RXF 393 renal; 29.4% in the assay with SF-268 CNS; 16% with SF-295 CNS; 17% with SF-539 CNS. Moreover, the growth was 2.22% (active) with UACC-257 melanoma and -1.23% (active) in the assay with M14 melanoma.

Consider `CC(=O)OC[C@]12CC[C@@H](C(=O)/C=C/c3cccnc3)[C@@H]1[C@H]1CC[C@@H]3[C@@]4(C)CC[C@H](OC(C)=O)C(C)(C)[C@@H]4CC[C@@]3(C)[C@]1(C)CC2`, for which the growth in the assay with NCI-H23 lung is 1.02% (active); in the assay with NCI-H226 lung, -70.5% (active); in the assay with NCI-H322M lung, 53.5%; with HOP-62 NSCLC, 28.1%; in the assay with NCI-H460 lung, 7.8% (active); with HOP-92 NSCLC, -29.1% (active). Besides, the growth is -20.3% (active) in the assay with NCI-H522 lung; 23.1% in the assay with A549/ATCC NSCLC; 27.2% in the assay with 786-0 renal; -18.6% (active) in the assay on COLO 205 colon; 45.7% with DU-145 prostate; 13.1% with K-562 leukemia. The growth with MALME-3M melanoma is -66.3% (active); in the assay with MDA-MB-231 breast, -40.5% (active); in the assay with RXF 393 renal, -71.6% (active); in the assay with SF-268 CNS, 42.2%; with SF-295 CNS, 29.7%; with SF-539 CNS, -52.7% (active). The growth was -4.75% (active) in the assay with UACC-257 melanoma and 12.2% with M14 melanoma.

As for `Cc1ccc(-c2csc(N/N=C/c3cccs3)n2)cc1`, the growth in the assay on NCI-H23 lung was 79.4%; with NCI-H226 lung, 70.1%; with NCI-H322M lung, 97%; in the assay on HOP-62 NSCLC, 95.3%; in the assay on NCI-H460 lung it was 99.4%; with HOP-92 NSCLC it was 87.3%. Also, the growth was 73.3% in the assay on NCI-H522 lung; 84.2% in the assay on A549/ATCC NSCLC; 97.5% with 786-0 renal; 115% in the assay with COLO 205 colon; 100% with DU-145 prostate; 74.4% in the assay on K-562 leukemia. Further, the growth was 88.8% with MALME-3M melanoma; 92.5% with MDA-MB-231 breast; 115% with RXF 393 renal; 106% in the assay on SF-268 CNS; 92.8% in the assay on SF-295 CNS; 104% in the assay on SF-539 CNS. Besides, the growth with UACC-257 melanoma is 97.1%; in the assay with M14 melanoma, 90.4%.
